A selection: hits, their analogues and other compounds. The true share with any hit is near 6.6%.
BoNT-A LC inh2: blocks Botulinum neurotoxin A light chain protease | 0.17% of 360,000 active | multiplex microsphere protease substrate cleavage, flow cytometry | inhibition, % at 10 µM; also: plate controls were buffer without enzyme for full effect and enzyme alone for no effect
Mtb FBA inh: inhibits M. tuberculosis FBA enzyme; P9WQA3; AID 588726; inhibition, % at 1 µM; purified M. tuberculosis FBA, fluorescence read-out; 2.3% of 360,000 active; in the data active = inhibition above about 27%;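 also: 0% = vehicle and 100% = reference inhibitor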
Target sequence (P9WQA3 whole entry, looked up): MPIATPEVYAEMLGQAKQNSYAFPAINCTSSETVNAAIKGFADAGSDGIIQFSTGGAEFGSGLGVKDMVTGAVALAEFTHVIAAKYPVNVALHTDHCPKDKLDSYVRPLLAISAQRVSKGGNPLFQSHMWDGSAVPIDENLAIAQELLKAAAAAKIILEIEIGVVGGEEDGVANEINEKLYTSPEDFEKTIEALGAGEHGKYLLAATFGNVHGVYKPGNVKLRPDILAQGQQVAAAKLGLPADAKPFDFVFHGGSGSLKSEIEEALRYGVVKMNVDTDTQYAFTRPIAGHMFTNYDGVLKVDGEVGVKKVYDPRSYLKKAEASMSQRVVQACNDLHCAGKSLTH
Anthrax LF prot: inhibitors of Bacillus anthracis lethal factor protease | P15917 | multiplex microsphere protease cleavage assay, LF | inhibition, % at 10 µM | 0.12% of 360,000 active; also: plate controls were buffer without enzyme for full effect and enzyme alone for no effect
BoNT-F LC inh: inhibitors of Botulinum neurotoxin F light chain protease; Multiplex microsphere protease cleavage assay, flow cytometry; inhibition, % at 10 µM; 0.22% of 360,000 active; AID 588497; in the data active = inhibition above about 35%, passing the limit was not always enough; inconclusive = no clear call, values can overlap the other calls; also: plate controls were buffer without enzyme for full effect and enzyme alone for no effect
GDH-TPI inh: inhibits GDH-TPI coupling enzymes, artifact for Mtb FBA screen. GDH-TPI coupled enzyme counterscreen, NADH absorbance. inhibition, % at 4.8 µM. 1.2% of 360,000 active; in the data active = inhibition above about 30%;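 also: 0% = DMSO wells and 100% = wells lacking the enzyme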
Autofluor counter: flagged as autofluorescent in microsphere protease counterscreen. compound autofluorescence counterscreen, microsphere flow cytometry; active compounds read high. fluorescence intensity (concentration not given with the values). 3.1% of 360,000 active; in the data active = fluorescence intensity above about 16000; inconclusive = no clear call, values can overlap the other calls
* = called active by the depositor; ? = inconclusive; . = no result given; + = active, no number. Rule as the data show it, unless noted: active = inhibition above about 30%; inconclusive = no clear call, values can overlap the other calls; inactive = below that.

SMILES	BoNT-A LC inh2	Mtb FBA inh	Anthrax LF prot	BoNT-F LC inh	GDH-TPI inh	Autofluor counter
Cc1ccc(C)c(NC(=O)c2nnn(Cc3ccccc3)c2N)c1	0	1	-1	-8	-3	4939
Cc1cccc2cc(/C=N/Nc3ccc(C(=O)O)cc3)c(Cl)nc12	.	5	.	.	22	.
CC(NC(=O)CSc1nc2ccccc2c(=O)[nH]1)c1ccccc1 (stereo unspecified)	0	0	2	4	0	2742
CCSc1nnc(NC(=O)c2csc3c2CCCC3)s1	0	7	-1	1	9	22354*
COc1cccc(OC)c1C(=O)Nn1c(C2CCC2)nc2ccccc2c1=O	?	-2	-8	7	6	19169*
CC(=O)Nc1ccc(Nc2ncnc3c2cnn3-c2cccc(C)c2)cc1	7	1	-18	11	1	19017*
Cc1ccc(S(=O)(=O)/N=C(\N)Nc2nc(C)c3cc(C)ccc3n2)cc1	-2	3	0	-1	-5	21184*
COc1ccc2cc(C(c3nnnn3C3CCCC3)N3CCc4ccccc4C3)c(=O)[nH]c2c1 (stereo unspecified)	2	2	2	-4	18	9920
CC(C)CC(=O)OCc1cn(-c2ccccc2)nn1	-5	0	0	-7	-7	21300*
O=C(Nc1cccc2[nH]c([C@H]3C[C@H](O)[C@@H](CO)O3)nc12)NC(c1ccccc1)c1ccccc1	-1	0	-10	-9	-7	6540
CC(=O)NCCNC(=O)C1(C)Cc2c(-c3cccc(C(F)(F)F)c3)ccnc2O1 (stereo unspecified)	0	0	2	4	2	3912
CC1CCc2c(nc3sc4c(c3c2N)CCCC4)C1 (stereo unspecified)	0	-1	1	3	2	2372
COc1cc(C(=O)NCCC(=O)NCCCN2CCCCC2C)cc(OC)c1OC (stereo unspecified)	-2	-1	-4	-4	1	24313*
CSc1nc2c(c(=O)[nH]1)C(c1cccc(Br)c1)CC(=O)N2 (stereo unspecified)	-1	0	0	-4	4	3895
O=C(NCC1CCCN(Cc2ccc3nonc3c2)C1)c1cccc(C(F)(F)F)c1 (stereo unspecified)	0	-3	-2	-2	9	5132
COc1ccc2cc(C(=O)NCCc3ccccc3)[nH]c2c1	0	7	-3	4	16	3744
C=CCc1cccc2ccc(=O)oc12	4	1	19	37*	-1	6128
CCOC(=O)C(C)Sc1ncc(OC)c(=O)[nH]1 (stereo unspecified)	4	3	6	30	-9	3869
O=C(c1cc(-c2ccc(Cl)cc2)on1)N1CCOCC1	-3	-1	-2	-2	1	21336*
COc1ccc(C(=O)N/N=C/c2ccc(OC)c(CSc3ccccn3)c2)cc1	0	0	-3	-2	12	2286
CCC(N=c1cc(-c2ccc(OC)cc2)oc2ccc(C)cc12)C(=O)O (stereo unspecified)	0	+	0	-4	31*	2120
C#CCn1c2ccccc2c2nc3ccccc3nc21	-7	3	-7	?	14	3862
COc1cc(NC(=O)c2cccs2)ccc1NC(=O)c1ccco1	0	2	-2	?	35*	4091
Cc1cnn(C(=O)c2oc3ccccc3c2C)c1	3	2	2	7	20	22067*
Cc1c(Cl)cccc1NC(=O)CCC(=O)NNC(=O)c1ccco1	-1	3	0	-2	7	16503*
SMILES	BoNT-A LC inh2	Mtb FBA inh	Anthrax LF prot	BoNT-F LC inh	GDH-TPI inh	Autofluor counter
CCCc1c(C(=O)N/N=C/C(C)=C/c2ccccc2)nnn1-c1nonc1N	1	2	0	10	3	5694
Cc1ccc(C)c(OCc2cc(C(=O)NC(c3ccccn3)C(F)(F)F)no2)c1 (stereo unspecified)	1	3	-1	-12	-3	4355
CC1CCN(S(=O)(=O)c2ccc(NC(=O)CCN3C(=O)c4ccccc4C3=O)cc2)CC1	2	-2	-5	0	-7	19423*
Cc1ccc(/C=N/N2C(=S)SC(C)(C)C2N(O)C(=O)Nc2ccc([N+](=O)[O-])cc2)cc1 (stereo unspecified)	-1	-1	-3	-10	21	3023
COc1ccccc1NS(=O)(=O)c1ccc(NC(C)=O)cc1	1	1	-5	0	2	18703*
O=C(NC1CC1)c1cc(-c2ccco2)nc2ccccc12	0	63*	-2	-1	12	5072
CC(C)COC(=O)Nc1nnc(SCc2ccccc2F)s1	2	1	4	6	9	22547*
COc1cccc(OC)c1CC1SC(=O)NC1=O (stereo unspecified)	0	-9	0	-3	7	1995
Cc1cccc2c1OCC/C2=N\NC(=O)COc1ccccc1Cl	1	6	1	0	9	22273*
COc1ccc(C(=O)Nc2cc(C(=O)c3ccccc3)c(C)oc2=O)cc1	0	-2	-6	5	3	10513
COc1cc(/C=C2/C(=O)ON=C2c2ccccc2)ccc1O	-1	-1	1	-9	37*	9231
O=C(O)CCN1C(=O)c2ccc(Oc3ccc([N+](=O)[O-])cc3)cc2C1=O	.	2	.	.	20	.
COc1cc2oc(=O)c(Br)c(C)c2c(OC)c1OC	-2	0	-3	-37	29	2246
O=C(/C=C/c1ccco1)Nc1nc(-c2ccccn2)cs1	-1	3	-8	-1	10	4119
Cc1cc(/C=C(\C#N)C(=O)NCc2ccccc2)c(C)[nH]1	-1	-2	-2	-10	31*	4020
CCOC(=O)C1CCN(C(=O)CCNC(=O)c2cc(OC)c(OC)c(OC)c2)CC1	-1	1	-4	-1	11	16426*
Oc1ccccc1C1=Nc2ncnn2C(c2ccccc2)C1 (stereo unspecified)	-1	3	-10	-4	35*	16346*
Cc1ccc(/C=C(\CCC(=O)O)c2nc3ccccc3s2)cc1[N+](=O)[O-]	0	-3	-8	-12	34*	10108
Cc1ccc(O)c(NC(=S)NC(=O)c2ccccc2Cl)c1	3	-1	2	38*	9	4657
CC(C)CCN1CCN(CCCn2cccn2)CC1CCO (stereo unspecified)	0	-5	-1	4	9	2147
Cc1cc(N=Nc2ccc(C)c(N=Nc3cc(C)c(N)cc3N)c2)c(N)cc1N	-4	-8	-89	?	7	1956
CCC(C)NC(=O)c1ccccc1NC(=O)c1ccc(CSc2ccc(C)cc2)cc1 (stereo unspecified)	-3	2	-4	-6	7	17124*
O=C(C1CCC(=O)N1C1CCCC1)N1CCC2(CC1)OCCO2 (stereo unspecified)	0	1	-5	1	-6	20240*
Cc1csc2ncc(C(=O)N3c4ccccc4CC3C)c(=O)n12 (stereo unspecified)	1	5	-5	9	42*	4519

Screens: PubChem, several laboratories
